This passage reports outcome and AC50 results from PubChem BioAssay (EPA / NIEHS).

Read-out in assay [1]: Transforming growth factor beta 1 (TGFb1), TGFB1 (gene 7040)
In words: BSK_KF3CT_TGFb1: BioMAP Diversity Plus: KF3CT Assay for Transforming growth factor beta 1 (TGFb1) Biomarker Activity (AID 2283072). The following applies: primary human keratinocytes with fibroblasts; actives raise or lower the signal. A digest of the protocol: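 ELISA quantifies TGF-b1 at 24 h post-dose in a primary human skin co-culture of keratinocytes and fibroblasts, with gain or loss judged against DMSO. Parallel SRB total-protein staining flags overt cytotoxicity.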

Read-out in assay [2]: C-C motif chemokine 2 (Homo sapiens) (UniProt P13500)
In words: BSK_KF3CT_MCP1: BioMAP Diversity Plus: KF3CT Assay for Monocyte Chemoattractant Protein 1 (MCP1/CCL2) Biomarker Activity (AID 2283073). The following applies: primary human keratinocytes with fibroblasts; actives raise or lower the signal. An outline of the steps: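 Human keratinocyte plus foreskin fibroblast primary co-culture exposed to chemical for 24 h. MCP-1 levels measured by ELISA. Bidirectional curve fitting relative to DMSO negative control as baseline.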

Read-out in assay [3]: Matrix Metallopeptidase 9 (MMP9), MMP9 (gene 4318)
Put plainly: BSK_KF3CT_MMP9: BioMAP Diversity Plus: KF3CT Assay for Matrix Metallopeptidase 9 (MMP9) Biomarker Activity (AID 2283074).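 For AC50: MMP9 protein level quantified by ELISA in the co-culture.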 Conditions: primary human keratinocytes with fibroblasts; actives raise or lower the signal. An outline of the steps:
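ELISA read-out of MMP-9 at 24 h post-dosing in a co-culture of human skin keratinocytes and foreskin fibroblasts. Gain or loss of signal was fitted in both directions against DMSO.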

Read-out in assay [4]: urokinase plasminogen activator (uPA), PLAU (gene 5328)
Put plainly: BSK_KF3CT_uPA: BioMAP Diversity Plus: KF3CT Assay for urokinase plasminogen activator (uPA) Biomarker Activity (AID 2283075). Conditions: primary human keratinocytes with fibroblasts; actives raise or lower the signal. A digest of the protocol:
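Skin co-culture (keratinocytes + foreskin fibroblasts), human primary; 24 h post-dose; uPA by ELISA; gain/loss fit vs DMSO baseline.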

Read-out in assay [5]: CD40, CD40 (gene 958)
In words: BSK_LPS_CD40: BioMAP Diversity Plus: LPS Assay for CD40 Biomarker Activity (AID 2283076). The following applies: primary human HUVEC with PBMC; actives raise or lower the signal. An outline of the steps:
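Primary human umbilical vein endothelial cells co-cultured with peripheral blood mononuclear cells, LPS-stimulated, were dosed with chemical and read 24 h later. CD40 levels were measured by ELISA and fitted bidirectionally against DMSO as negative control and baseline.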

Read-out in assay [6]: E-selectin (Homo sapiens) (UniProt P16581)
Put plainly: BSK_LPS_Eselectin: BioMAP Diversity Plus: LPS Assay for Eselectin Biomarker Activity (AID 2283077). Conditions: primary human HUVEC with PBMC; actives raise or lower the signal. An outline of the steps: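 Human umbilical vein endothelial cells co-cultured with peripheral blood mononuclear cells under LPS stimulation; E-selectin measured by ELISA 24 h after chemical dosing. Activity fitted bidirectionally against DMSO as negative control and baseline.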

Read-out in assay [7]: Interleukin-8 (IL8), CXCL8 (gene 3576)
In words: BSK_LPS_IL8: BioMAP Diversity Plus: LPS Assay for Interleukin-8 (IL8) Biomarker Activity (AID 2283078). Conditions: primary human HUVEC with PBMC; actives raise or lower the signal. An outline of the steps: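 Human umbilical vein endothelial cells co-cultured with PBMC were stimulated with LPS; IL-8 levels were measured by ELISA 24 h after chemical dosing. Activity was fitted bidirectionally against DMSO as negative control and baseline.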

A short description of assay [8]: BSK_LPS_SRB: Viability Assessment in the BioMAP Diversity Plus: LPS Assay (AID 2283079).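 Note: total protein by sulforhodamine B absorbance as a cytotoxicity measure; measured one day after compound addition.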 Conditions: primary human HUVEC with PBMC. A digest of the protocol:
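Human umbilical vein endothelial cells co-cultured with PBMC (LPS system) were dosed for 24 h. Total protein was stained with 0.1% sulforhodamine B after 10% TCA fixation, read at 560 nm, and fitted bidirectionally against DMSO baseline.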

Read-out in assay [9]: Interleukin-1 alpha (IL1a), IL1A (gene 3552)
Put plainly: BSK_LPS_IL1a: BioMAP Diversity Plus: LPS Assay for Interleukin-1 alpha (IL1a) Biomarker Activity (AID 2283080). Conditions: primary human HUVEC with PBMC; actives raise or lower the signal. A digest of the protocol: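 Human umbilical vein endothelial cells co-cultured with peripheral blood mononuclear cells were LPS-stimulated and exposed to test chemicals for 24 h. IL-1 alpha was quantified by ELISA, with bidirectional curve fitting against DMSO as the negative control and baseline.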

Read-out in assay [10]: Monocyte Chemoattractant Protein-1 (MCP1), CCL2 (gene 6347)
Put plainly: BSK_LPS_MCP1: BioMAP Diversity Plus: LPS Assay for Monocyte Chemoattractant Protein-1 (MCP1) Biomarker Activity (AID 2283081). The following applies: primary human HUVEC with PBMC; actives raise or lower the signal. An outline of the steps: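 HUVEC plus PBMC co-culture (human primary cells, LPS system) exposed to test chemical for 24 h; MCP-1 measured by ELISA. Bidirectional curve fitting against DMSO baseline; parallel SRB total-protein staining flags overt cytotoxicity.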

Assay [11] in a line: BSK_LPS_PGE2: BioMAP Diversity Plus: LPS Assay for Prostaglandin E2 (PGE2) Biomarker Activity (AID 2283082). The following applies: primary human HUVEC with PBMC; actives raise or lower the signal. An outline of the steps: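 PGE2 release measured by ELISA in an LPS-activated co-culture of human umbilical vein endothelial cells and peripheral blood mononuclear cells, read at 24 h post-dosing. DMSO served as baseline for bidirectional curve fitting.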

Read-out in assay [12]: Macrophage colony-stimulating factor (MCSF), CSF1 (gene 1435)
In words: BSK_LPS_MCSF: BioMAP Diversity Plus: LPS Assay for Macrophage colony-stimulating factor (MCSF) Biomarker Activity (AID 2283083). The following applies: primary human HUVEC with PBMC; actives raise or lower the signal. A digest of the protocol: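 Human umbilical vein endothelial cells co-cultured with peripheral blood mononuclear cells were exposed to compound for 24 h. M-CSF levels were measured by ELISA, and bidirectional curve fitting used DMSO as the negative control and baseline.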

Read-out in assay [13]: Tissue Factor, F3 (gene 2152)
In words: BSK_LPS_TissueFactor: BioMAP Diversity Plus: LPS Assay for Tissue Factor Biomarker Activity (AID 2283084). Conditions: primary human HUVEC with PBMC; actives raise or lower the signal. A digest of the protocol: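 Human umbilical vein endothelial cells co-cultured with peripheral blood mononuclear cells were dosed and stimulated with LPS. Cell-surface CD142 was quantified by ELISA at 24 h. Activity was fitted bidirectionally against DMSO baseline.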

Read-out in assay [14]: Tumor necrosis factor (Homo sapiens) (UniProt P01375)
In words: BSK_LPS_TNFa: BioMAP Diversity Plus: LPS Assay for Tumour Necrosis Factor alpha (TNFa) Biomarker Activity (AID 2283085).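 For AC50: TNFa protein level quantified by ELISA in the co-culture.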 Conditions: primary human HUVEC with PBMC; actives raise or lower the signal. An outline of the steps: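 TNFa was quantified by ELISA in LPS-activated co-cultures of human endothelial cells and PBMC, 24 h post-dosing. Both increases and decreases versus DMSO were fitted.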

Read-out in assay [15]: Vascular cell adhesion molecule 1 (VCAM1), VCAM1 (gene 7412)
In words: BSK_LPS_VCAM1: BioMAP Diversity Plus: LPS Assay for Vascular cell adhesion molecule 1 (VCAM1) Biomarker Activity (AID 2283086). The following applies: primary human HUVEC with PBMC; actives raise or lower the signal. An outline of the steps: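 VCAM-1 quantified by ELISA in an LPS-activated co-culture of human endothelial cells and peripheral blood mononuclear cells, read 24 h post-treatment. Fitted in both directions versus DMSO; parallel SRB staining flags overt cytotoxicity.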

Read-out in assay [16]: CD40, CD40 (gene 958)
In words: BSK_SAg_CD40: BioMAP Diversity Plus: SAg Assay for CD40 Biomarker Activity (AID 2283088). Conditions: primary human HUVEC with PBMC; actives raise or lower the signal. A digest of the protocol: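 Human umbilical vein endothelial cells co-cultured with PBMC; CD40 levels measured by ELISA with fluorescence read-out 24 h after chemical dosing. Gain or loss of signal fitted bidirectionally against DMSO baseline.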

Read-out in assay [17]: Monocyte Chemoattractant Protein-1 (MCP1), CCL2 (gene 6347)
Put plainly: BSK_SAg_MCP1: BioMAP Diversity Plus: SAg Assay for Monocyte Chemoattractant Protein-1 (MCP1) Biomarker Activity (AID 2283090). The following applies: primary human HUVEC with PBMC; actives raise or lower the signal. A digest of the protocol: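 Values derive from bidirectional fitting of ELISA-measured MCP1 against DMSO controls. Readings were taken 24 h after dosing human vascular endothelial cells co-cultured with peripheral blood mononuclear cells under superantigen stimulation.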

Read-out in assay [18]: E-selectin (Homo sapiens) (UniProt P16581)
In words: BSK_SAg_Eselectin: BioMAP Diversity Plus: SAg Assay for Eselectin Biomarker Activity (AID 2283091). Conditions: primary human HUVEC with PBMC; actives raise or lower the signal. An outline of the steps: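 HUVEC co-cultured with PBMC, compound dosed then read at 24 h; E-selectin measured by ELISA. Activity fitted bidirectionally against DMSO as negative control and baseline.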

Read-out in a further assay: CD38, CD38 (gene 952)
In words: BSK_SAg_CD38: BioMAP Diversity Plus: SAg Assay for CD38 Biomarker Activity (AID 2283087). The following applies: primary human HUVEC with PBMC; actives raise or lower the signal. A digest of the protocol:
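CD38 quantified by ELISA (fluorescence) in a superantigen-activated endothelial cell–PBMC co-culture at 24 h post-dose. Activity fitted in both directions relative to DMSO; parallel SRB and Alamar Blue cytotoxicity read-outs.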

Read-out in the next assay: CD69, CD69 (gene 969)
Put plainly: BSK_SAg_CD69: BioMAP Diversity Plus: SAg Assay for CD69 Biomarker Activity (AID 2283089). Conditions: primary human HUVEC with PBMC; actives raise or lower the signal. A digest of the protocol:
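Primary human vascular co-culture (umbilical vein endothelium with peripheral blood mononuclear cells) exposed to test chemical for 24 h. CD69 levels quantified by fluorescence ELISA; DMSO served as negative control for bidirectional fitting.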

Active and inactive are the calls of the source. Rule for the calls: active = hit-call score of the fitted dose curve at least 0.9, where 1 is the maximum; inactive = score below 0.9.

Sequence of Tumor necrosis factor (Homo sapiens) (P01375 whole entry, looked up): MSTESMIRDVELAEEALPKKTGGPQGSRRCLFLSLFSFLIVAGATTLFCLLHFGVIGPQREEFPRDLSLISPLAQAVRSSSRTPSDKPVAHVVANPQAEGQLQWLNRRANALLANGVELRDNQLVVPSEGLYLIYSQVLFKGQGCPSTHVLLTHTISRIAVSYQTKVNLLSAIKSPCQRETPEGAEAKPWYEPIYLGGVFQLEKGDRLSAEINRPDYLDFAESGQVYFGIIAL
Sequence of E-selectin (Homo sapiens) (P16581 whole entry, looked up): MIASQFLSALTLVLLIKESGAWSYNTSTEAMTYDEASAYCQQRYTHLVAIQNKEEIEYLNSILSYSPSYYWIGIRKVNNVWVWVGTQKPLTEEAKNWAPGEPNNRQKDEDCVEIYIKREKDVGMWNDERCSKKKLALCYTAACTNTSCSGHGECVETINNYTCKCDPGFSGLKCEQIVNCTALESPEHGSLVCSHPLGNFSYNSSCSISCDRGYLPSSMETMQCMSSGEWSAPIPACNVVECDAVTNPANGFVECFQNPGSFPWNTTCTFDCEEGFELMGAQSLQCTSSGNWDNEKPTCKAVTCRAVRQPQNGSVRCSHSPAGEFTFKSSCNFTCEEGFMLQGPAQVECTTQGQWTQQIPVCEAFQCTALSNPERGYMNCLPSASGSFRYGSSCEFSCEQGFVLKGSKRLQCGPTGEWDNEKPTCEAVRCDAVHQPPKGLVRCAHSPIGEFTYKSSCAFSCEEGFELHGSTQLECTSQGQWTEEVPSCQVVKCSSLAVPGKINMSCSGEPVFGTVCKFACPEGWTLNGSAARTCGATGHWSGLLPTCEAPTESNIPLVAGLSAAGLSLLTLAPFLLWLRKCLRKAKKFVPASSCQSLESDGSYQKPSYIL

`CCOP(=O)(OCC)Oc1nc(Cl)c(Cl)cc1Cl`: the outcome in [1], in assay [6], in assay [7], in assay [9], in assay [10] and in assay [11] was inactive. Also, the result in [12], in assay [13] and in assay [18] was inactive. Moreover, the half-maximal activity concentration (AC50) in [2] is 21.5 µM (active); in assay [3] it was 8.58 µM (active); in assay [4], 9.55 µM (active); with CD40, CD40 (gene 958) [5], 19.5 µM (active); in assay [8], 10.7 µM (active); in assay [14], 35.9 µM (active). Besides, the AC50 in assay [15] was 16.7 µM (active); with CD40, CD40 (gene 958) [16], 20 µM (active); in assay [17] it was 23.9 µM (active).
On to `O=C(O)c1c(Cl)ccc2cc(Cl)cnc12`, for which the outcome in assay [1] was “inactive”; in [2] it was “inactive”; in assay [3], “inactive”; in assay [4], “inactive”; with CD40, CD40 (gene 958) [5], “inactive”; in assay [6], “inactive”. Also, the outcome in assay [7], in assay [8], in assay [9], in [10], in assay [11] and in assay [12] was inactive. Also, the outcome in assay [13] was “inactive”; in assay [14], “inactive”; in assay [15], “inactive”; in the assay with CD38, CD38 (gene 952) it was “inactive”; with CD40, CD40 (gene 958) [16], “inactive”; in the assay with CD69, CD69 (gene 969), “inactive”. For the same compound, the outcome in [17] and in assay [18] was inactive.
Regarding `Nc1c(Cl)c(Cl)nc(C(=O)O)c1Cl`, the outcome is “inactive” in assay [1]; “inactive” in assay [3]; “inactive” in assay [4]; “inactive” in the assay with CD40, CD40 (gene 958) [5]; “inactive” in assay [6]; “inactive” in [7]. Moreover, the result in [8], in assay [9], in [10], in assay [11], in assay [12] and in assay [13] was inactive. The outcome was “inactive” in assay [14]; “inactive” in assay [15]; “inactive” with CD38, CD38 (gene 952); “inactive” with CD40, CD40 (gene 958) [16]; “inactive” with CD69, CD69 (gene 969); “inactive” in assay [17]. Besides, in assay [18], the result was inactive.
